About 83,000 compounds went through this panel and 20% of them were active in at least one assay; those are over-represented in the sample as a whole.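 Assay: single dose, 48 h. Readout: percent growth (0 = no net growth; negative = cell death). Active: <10.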 Calls of active or inactive are those of the source.
Tests used:
Assay in all cases: NCI-60 one-dose screen, 48 h (100 = growth as untreated, 0 = no growth, -100 = all killed)
Conditions in all cases: 10 µM unless noted
[1] = tested on: HCT-15 colon
[2] = tested on: HT29 colon
[3] = tested on: SNB-75 CNS
[4] = tested on: SNB-19 CNS
[5] = tested on: U251 CNS
[6] = tested on: PC-3 prostate
[7] = tested on: SK-MEL-5 melanoma
[8] = tested on: UACC-62 melanoma
[9] = tested on: LOX IMVI melanoma
[10] = tested on: SK-MEL-28 melanoma
[11] = tested on: SK-MEL-2 melanoma
[12] = tested on: EKVX NSCLC
[13] = tested on: SN12C renal
[14] = tested on: UO-31 renal
[15] = tested on: TK-10 renal
[16] = tested on: ACHN renal
[17] = tested on: CAKI-1 renal
[18] = tested on: A498 renal
[19] = tested on: CCRF-CEM leukemia
[20] = tested on: MOLT-4 leukemia

Measured: growth

N#Cc1c(-c2ccccc2)nc2c(c(-c3ccc(Cl)cc3)nn2-c2ccccc2)c1-c1ccc([N+](=O)[O-])cc1
inactive: [1] 99.4% | [2] 93.5% | [3] 88.3% | [4] 90.9% | [5] 95.3% | [6] 88.7% | [7] 99.2% | [8] 86.5% | [9] 94.7% | [10] 102% | [11] 104% | [12] 103% | [13] 105% | [14] 81.2% | [15] 121% | [16] 97.5% | [17] 79% | [18] 99.7% | [19] 90.6% | [20] 97.1%

C=C1C(=O)O[C@@H]2C3C(=C(C)CC[C@@H]12)CC1O[C@]13C (stereo not given in full)
inactive: [1] 50.4% [6.75 µM] | [2] 85.5% [6.75 µM] | [3] 86.1% [6.75 µM] | [4] 92.8% [6.75 µM] | [5] 90.3% [6.75 µM] | [6] 85.2% [6.75 µM] | [7] 55.6% [6.75 µM] | [8] 74.6% [6.75 µM] | [9] 51.8% [6.75 µM] | [10] 90.4% [6.75 µM] | [11] 90.4% [6.75 µM] | [12] 91.5% [6.75 µM] | [13] 86.6% [6.75 µM] | [14] 54.5% [6.75 µM] | [15] 40.5% [6.75 µM] | [16] 73.2% [6.75 µM] | [17] 90.1% [6.75 µM] | [18] 103% [6.75 µM] | [19] 23.2% [6.75 µM] | [20] 84% [6.75 µM]

COCCOC(C)C(/C=N/NC(N)=S)=N/NC(N)=S (stereo not given)
inactive: [1] 51.8% | [2] 39.5% | [3] 120% | [4] 92.8% | [5] 48.5% | [6] 27.9% | [7] 60.8% | [8] 67.1% | [9] 51.1% | [10] 90.1% | [11] 82.5% | [12] 55.7% | [13] 76.5% | [14] 79.1% | [15] 92.5% | [16] 66.7% | [17] 82.6% | [18] 107% | [19] 42.6% | [20] 16.7%

C/C(Cc1ccc(Cl)cc1)=C(\c1ccc(OCCN2CCCCCC2)cc1)c1ccc(OC(=O)c2ccccc2)cc1
active: [2] 6.24% | [8] -3.38% | [9] -21.8% | [10] -1.89% | [19] -4.75% | [20] 9.42%
inactive: [1] 14.1% | [3] 77.3% | [4] 50.3% | [5] 37.8% | [6] 19.4% | [7] 35.3% | [11] 77.4% | [12] 78.8% | [13] 11.2% | [14] 24% | [15] 67% | [16] 68.9% | [17] 52.6% | [18] 76.1%

N#Cc1ccc(O)c(C2=NCC(c3ccc(-c4ccccc4)cc3)O2)c1 (stereo not given)
active: [5] 4.51% | [7] 3.96% | [8] -5.35% | [11] -4.74% | [14] 1.37% | [17] 3.1% | [20] 0.755%
inactive: [1] 24.6% | [2] 18.1% | [3] 26.2% | [4] 18% | [6] 25.5% | [9] 11.8% | [10] 23.7% | [12] 15.6% | [13] 29.8% | [15] 12.4% | [16] 11.6% | [18] 48.6% | [19] 11.6%

O=C(C1=Cc2cc3ccccc3n2Cc2cnnn21)c1ccc(F)cc1
inactive: [1] 95.8% | [2] 112% | [3] 86.2% | [4] 94.1% | [5] 98.2% | [6] 92.3% | [7] 96% | [8] 90.9% | [9] 98.8% | [10] 105% | [11] 103% | [12] 96.2% | [13] 97.6% | [14] 88.6% | [15] 107% | [16] 103% | [17] 90.9% | [18] 79.9% | [19] 97.8% | [20] 89%

CCn1cc(Cc2cc(C(=O)Nc3cc4cc(OC)c(OC)cc4c(C)n3)ccc2Cl)cn1
inactive: [1] 19.3% | [3] 36% | [4] 44.7% | [5] 48.3% | [6] 29.2% | [7] 13.3% | [8] 43.8% | [10] 35% | [11] 42% | [12] 47.2% | [13] 50.2% | [14] 35% | [15] 73.7% | [16] 15.7% | [17] 47.8% | [18] 44.4% | [19] 22.4% | [20] 42.6%
active: [2] 2.56% | [9] 5.28%

Cc1cccc(NC(=O)Cn2cc(CN3CCN(c4ccnc5cc(Cl)ccc45)CC3)nn2)c1
inactive: [1] 88.8% | [2] 98.5% | [3] 75% | [4] 89.6% | [5] 93% | [6] 63.3% | [7] 68.8% | [8] 73% | [9] 81.6% | [10] 102% | [11] 108% | [12] 87.7% | [13] 93.8% | [14] 65.7% | [15] 102% | [16] 82.9% | [17] 72.7% | [18] 84.3%
active: [19] -32.9% | [20] 5.76%
